Records with an inconclusive call do not appear. Where a call stands in place of a potency, no number is given. A number with no mark means an inactive call. Calls of active or inactive are those of the source. The call rests on the fitted dose curve; in most records, active means well fitted inhibition curve with a large enough effect; inconclusive means small, poorly fitted or top-dose-only effect; inactive means no such curve, though single readings can be large or run the other way.
Assays:
[1] = system: Zika virus NS2B-NS3 protease (unlinked complex); experiment: Primary screen GU Rhodamine qHTS for Zika virus inhibitors: Unlinked NS2B-NS3 protease assay (AID 1347159); further: nearly all actives have a fitted effect of over 60% in size
Outline: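 Unlinked NS2B/NS3, 25 nM; Rhod110 peptide, 1.5 microM; compounds, up to 114 microM. Reaction run 15 min at RT in 10 mM Tris-HCl pH 8.0, 0.01% Tween 20; kinetic fluorescence change fitted with a 4-parameter Hill model.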

[2] = system: Zika virus NS2B-NS3 protease (linked construct); experiment: Primary screen NINDS Rhodamine qHTS for Zika virus inhibitors (AID 1347160); further: nearly all actives have a fitted effect of over 55% in size
Outline: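 Single-chain NS2B-NS3 protease, 25 nM, pH 8.0; compounds preincubated 15 min. Activity: Rhodamine110 release from 1.5 microM substrate over 15 min, room temperature, data fitted to 4-parameter Hill.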

Compound | Potency [1] | Potency [2] | activity change, negative = inhibition [1]
COc1cc(C(CO)CO[C@@H]2O[C@H](CO)[C@@H](O)[C@H](O)[C@H]2O)ccc1O (stereo not given in full) | inactive | inactive | –
CC(C)CC[C@@H](O)[C@](C)(O)[C@H]1CC[C@@]2(O)C3=CC(=O)[C@@H]4C[C@@H](O)[C@@H](O)C[C@]4(C)[C@H]3CC[C@]12C | inactive | inactive | –
CC(C)(O)C1OC1C1=CC(=O)C2(C)OC2C1O (stereo not given) | inactive | inactive | –
OC[C@H]1O[C@@H](OCc2ccccc2)[C@H](O[C@@H]2OC[C@@H](O)[C@H](O)[C@H]2O)[C@@H](O)[C@@H]1O | inactive | inactive | –
CCNC(=O)C1CC(F)(c2ccc(CN3CCCC3)c(F)c2)C1 (stereo not given) | inactive | inactive | –
COc1cccc2c1c(O)c(C(=O)N(C)c1ccc(C(F)(F)F)cc1)c(=O)n2C | inactive | inactive | –
COC1OC(OC)C(O)(CCC2(C)C(C)CCC3(C)C2CC(O)C(O)C32CO2)C1O (stereo not given) | inactive | inactive | –
COc1cnc(-n2cnc(C)n2)c2[nH]cc(C(=O)C(=O)N3CCN(C(=O)c4ccccc4)CC3)c12 | inactive | inactive | –
Oc1ccccc1-c1cc(-c2ccccc2F)[nH]n1 | inactive | inactive | –
Cc1ccc(-n2nc(C(C)(C)C)cc2NC(=O)Nc2cc(COc3cccnc3)[nH]n2)cc1 | inactive | inactive | –
C=C(C)[C@@H]1CC[C@]2(C(=O)O)CC[C@]3(C)C(CCC4[C@]5(C)C(CC[C@]43C)C(C)(C)[C@@H](O)[C@@H]5C(=O)O)C12 (stereo not given in full) | inactive | inactive | –
C[C@@]1(C(=O)O)CCC[C@@]2(C)C3=CC[C@H]4C[C@@]3(CC[C@H]12)CC4(O)CO (stereo not given in full) | inactive | inactive | –
CC(C)(CC(=O)N1CCCC1)NCC(=O)N1C[C@@H](F)C[C@H]1C#N | inactive | inactive | –
COC(=O)/C=C/c1ccc(O[C@@H]2O[C@H](CO)[C@@H](O)[C@H](O)[C@H]2O)cc1 | inactive | inactive | –
C=C1CC[C@@H]2[C@@](C)(CO[C@@H]3O[C@H](CO)[C@@H](O)[C@H](O)[C@H]3O)[C@H](O)CC[C@@]2(C)[C@@H]1CC/C(C)=C/CO[C@@H]1O[C@H](CO)[C@@H](O)[C@H](O)[C@H]1O | inactive | inactive | –
CC1(C)C=Cc2c(ccc3c2N=C2C(C)(C)[C@@H]4C[C@]56CCCN5C(=O)[C@@]4(C[C@]23O)NC6=O)O1 | inactive | inactive | –
C=C1C(OC(C)=O)[C@@]23CCC4[C@](C)(C(=O)O)CCC[C@@]4(C)[C@]2(O)CC[C@H]1C3 (stereo not given in full) | inactive | inactive | –
C[C@@H]1O[C@@H](O[C@H]2[C@H](OC(=O)[C@]34CCC(C)(C)C[C@H]3C3=CCC5[C@@]6(C)C[C@@H](O)[C@@H](O[C@@H]7O[C@H](CO)[C@@H](O)[C@H](O)[C@H]7O)[C@@](C)(CO)C6[C@H](O)C[C@@]5(C)[C@]3(C)CC4)OC[C@H](O)[C@@H]2O)[C@H](O)[C@H](O[C@@H]2OC[C@](O)(CO)[C@H]2O)[C@H]1O[C@@H]1OC[C@@H](O)[C@H](O[C@H]2O[C@H](C)[C@@H](O)[C@H](O)[C@@H]2O)[C@H]1O (stereo not given in full) | – | inactive | 9.3% [at 19.1 µM]
COC(=O)C1=CO[C@@H](O[C@@H]2O[C@H](CO)[C@@H](O)[C@H](O)[C@H]2O)C2C1CC(O)C2C (stereo not given in full) | inactive | inactive | –
N[C@@H](CCNCc1ccc(Cl)cc1)C(=O)N1CCCCC1 | inactive | inactive | –
C=C(C(=O)O)[C@@H]1CC[C@@]2(C)CC[C@@H](O)C(=C)C2C1 (stereo not given in full) | inactive | inactive | –
CC1(C)CC[C@]2(C(=O)O[C@@H]3O[C@H](CO)[C@@H](O)[C@H](O)[C@H]3O)CC[C@]3(C)C(=CCC4[C@@]5(C)CC[C@H](O[C@@H]6O[C@H](C(=O)O)[C@@H](O[C@@H]7O[C@H](CO)[C@@H](O)[C@H](O)[C@H]7O)[C@H](O)[C@H]6O[C@@H]6O[C@H](CO)[C@@H](O)[C@H](O)[C@H]6O)C(C)(C)C5CC[C@]43C)C2C1 (stereo not given in full) | inactive | inactive | –
CCc1cc(CC[C@]2(C3CCCC3)CC(O)=C(Cc3nc4nc(C)cc(C)n4n3)C(=O)O2)cc(CC)n1 | inactive | inactive | –
COc1c2c(c(C)c3c1C(=O)OC3)OC1(C)CC(O)C34OC(OC)(CC(O)C3(C)C1C2)OC4(C)C (stereo not given) | inactive | inactive | –
C[C@@H]1O[C@@H](O[C@H]2[C@H](O)[C@@H](O)[C@H](OC[C@H]3O[C@@H](OC(=O)[C@]45CCC(C)(C)C[C@H]4C4=CCC6[C@@]7(C)C[C@@H](O)[C@H](O)[C@@](C)(CO)C7[C@H](O)C[C@@]6(C)[C@]4(C)CC5)[C@H](O)[C@@H](O)[C@@H]3O)O[C@@H]2CO)[C@H](O)[C@H](O)[C@H]1O (stereo not given in full) | inactive | inactive | –

From PubChem BioAssay (NCATS)
